The whole screen tested about 360,000 compounds, of which about 740 (0.21%) were called active. Roughly 2% stayed inconclusive and do not appear here. The sample holds actives, similar compounds and a random draw of the others, so the mix is not that of the screen. Unmarked numbers belong to inactive results. Calls follow the shape of the dose curve; as a rule, active = well fitted inhibition curve with a large enough effect; inconclusive = small, poorly fitted or top-dose-only effect; inactive = no such curve, though single readings can be large or run the other way.
What follows are compounds tested on Plasmodium falciparum AMA1 (3D7) - RON2 peptide interaction (assay: qHTS for Inhibitors of AMA1-RON; Towards Development of Antimalarial Drug Lead: Primary Screen). Settings: AlphaScreen AMA1-biotinylated RON2 peptide binding; series mostly up to 58.2 µM; activity change, negative = inhibition: at the top concentration.
Text: Plasmodium, the causative agent of malaria, is one of the world's deadliest parasitic diseases. Currently there is no vaccine available and there is widespread resistance to common anti-malarial drugs. This warrants novel, alternative approaches for developing improved therapy. During infection, one such essential interaction is between two parasite proteins, the apical membrane antigen1 (AMA1) that is translocated onto the merozoite surface and the rhoptry neck protein 2 (RON2), which is transferred to the red blood cells (RBC) membrane during invasion (Besteiro et.al., 2009). Recently, the Miller lab has shown that the interaction between AMA1 and RON2 is essential for junction formation of the parasite with the host cell (Srinivasan et.al., 2011). The binding of the RON2 peptide to the hydrophobic pocket in AMA triggers the formation of the moving junction which provides a firm anchor for the parasite to pull itself into the RBC using its actin-myosin motor; an irreversible step that commits the parasite for invasion. Only one AMA1 and RON2 genes exists in Plasmodium and there are no alternate pathways. Moreover, the region corresponding to RON2 peptide is conserved in all P. falciparum isolates for which sequences are available. The key residues in the AMA1 hydrophobic pocket that binds RON2 are also conserved and indicate a functional constraint governing this essential step in invasion since a short RON2 peptide (RON2L) corresponding to the binding region on AMA1 is sufficient to compete with the native RON2 protein and inhibits invasion (Tonkin et.al, 2011). Therefore, developing small molecule inhibitors of this interaction offers a promising target opening a new arena for anti-malarial therapeutics drug design.
In collaboration with the Miller lab, a quantitative High Throughput Screen using the AlphScreen technology was developed using a recombinant his-tagged AMA1 and a biotinylated RON2 peptide. This fluorescent screen was assayed against the NIH Molecular Libraries Small Molecule Repository (MLSMR). Inhibition of this protein-protein interaction is the desired outcome of this assay. However, due the limitations of this AlphaScreen assay, a large number of artifacts were observed. An AlphaScreen counterscreen was run to identify the true inhibitors, triage compound activity, and weed out false positives.
NIH Chemical Genomics Center [NCGC]
NIH Molecular Libraries Probe Centers Network [MLPCN]
Assay Submitter (PI): Louis Miller, National Institute of Allergy and Infectious Disease (NIAID)
Two microliters of his-tagged AMA1 3D7 allele protein (final concentration 25 nM) was dispensed into a 1,536-well assay plate. Small molecules and positive control peptides were pin-transferred (23 nL or 46 nL) via Kalypsys pin-tool equipped with a 1,536-pin array, resulting in final compound and peptide concentration ranges of 91.5 nM - 57.2 µM, and 15.6 nM - 2.00 µM, respectively. Unlabeled RON2 peptide or R1 peptide ([…]) that specifically binds the 3D7 AMA1 was used as a positive control that inhibited the binding of RON2L to AMA1. After 15 minutes incubation, 1 uL of biotinylated RON2 peptide (final concentration 25 nM) or buffer were dispensed and the assay plate was incubated for an additional 30 minutes at room temperature and protected from light. This was followed by an addition of 1 uL mixture of donor and acceptor beads (10 ug/mL final concentrations for each). The plates were incubated for 30 min at room temperature and read using the EnVision(R) plate reader (PerkinElmer). Maximum inhibition response was normalized to the positive control signal while no inhibition response was normalized to the DMSO treated wells.
Also: nearly all actives have a fitted effect of over 45% in size.
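For activity change, negative = inhibition in this document: 0% = vehicle wells and -100% = peptide control.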
Potency is read from the fitted curve at half-maximal effect.

Compound	activity change, negative = inhibition	Potency
CCCOc1cc(C)c(S(=O)(=O)n2nnc3ccccc32)cc1C	7.11%	
CCOCCCN(C)C1CCN(C(=O)c2oc3ccccc3c2NC(=O)COc2cccc(C)c2)CC1	-11.2%	
CCOC(=O)N1CCN(C(=O)COCc2cc(-c3ccc4c(c3)OCO4)on2)CC1	5.8%	
CS(=O)(=O)c1ccc(Cl)c(NC(=O)COC(=O)c2ncc(Cl)c(Cl)c2Cl)c1	7.73%	
Cc1ccc(C2CC(c3cccc(Br)c3)n3nc(N)nc3N2)cc1 (configuration not stated)	-13%	
O=c1ccc2cc(S(=O)(=O)NCCCc3ccccc3)ccc2[nH]1	1.59%	
COc1cccc(N(CC(=O)NC2CCCC2)C(=O)Cn2nnc(-c3ccc(C)cc3)n2)c1	-14.7%	
Cc1ccc(S(=O)(=O)N2CCCCC2)cc1NC(=O)CCNC(=O)c1ccccc1	2.37%	
CCCC1(C(=O)OC)NC(c2ccco2)C2C(=O)N(C)C(=O)C21 (configuration not stated)	-5.83%	
CC(c1ccco1)N(C(=O)COc1ccccc1[N+](=O)[O-])c1ccccn1 (configuration not stated)	3.66%	
CCCCN=C1N/C(=C\c2ccco2)C(=O)N1c1ccccc1		inactive
COCCN(CC(=O)Nc1ccccc1C)S(=O)(=O)c1ccc(S(=O)(=O)N2CCCC2)cc1	2.33%	
COC(=O)c1c(NC(=O)C(=O)N2CCCCC2)sc2c1CC(C)(C)OC2	50.7%	
Cc1ccc(N)cc1-n1c(C)ccc1C	-2.66%	
C[C@H](CO)N1C[C@H](C)[C@@H](CN(C)C(=O)NC2CCCCC2)Oc2ccc(NC(=O)c3ccncc3)cc2C1=O	-2.89%	
CC(C)NC(=O)NCCCCCCS(C)=O (configuration not stated)	-0.738%	
CC(C)(C)OC(=O)N1CCC(C(=O)Nc2cccc(C(=O)NCCc3ccccc3)c2)CC1	8.21%	
O=C(O)CSC(NC(=O)c1cccnc1)(C(F)(F)F)C(F)(F)F	-2.41%	
COc1cc(C(=O)OCC(=O)N(CC(C)C)C2CCS(=O)(=O)C2)ccc1OCC(C)C (configuration not stated)	8.24%	
CSc1nnc2c(n1)OC(c1cn(C)c3ccccc13)N(C(C)=O)c1ccccc1-2 (configuration not stated)	5.41%	
O=C(Nc1cccnc1Oc1ncnc2cc(Cl)ccc12)c1ccc(F)cc1	-12.6%	
Cc1ccc(CN2CCN(/N=C/c3ccco3)CC2)c(C)c1	-3.91%	
Cc1ccc(OCC(=O)Nc2cccc3c2CCCC3)cc1C	10.4%	
COC(=O)c1ccc(NC(=O)CSc2nnc(C3CC3)n2C)cc1	-1.1%	
O=C(NCCOc1ccccc1F)Nc1ccc(Br)cc1	-2.52%	
COc1ccc2c(c1)c(=Cc1ccc(N(C)C)cc1)c1cc(-c3ccccc3)[n+](C)n12		17.8 µM (active)

Compound	activity change, negative = inhibition	Potency
Cc1nc([N+](=O)[O-])nn1C12CC3CC(CC(Br)(C3)C1)C2	-0.205%	
Cc1occc1-c1nnc(SCC(=O)NC2CCCCC2)o1	-2.44%	
CC1(C)CC(=O)c2cnc3nc4ccccc4n3c2C1	-13.2%	
COc1ccc(C)cc1S(=O)(=O)Nc1cccc(Cl)c1Cl	3.36%	
COC(=O)c1ccc(OCC(O)CN(CCO)CC(O)Cn2ccc3ccccc32)cc1 (configuration not stated)	9.1%	
COc1ccc(CNC(=O)c2ccc(NS(=O)(=O)c3ccc4[nH]c(=O)[nH]c4c3)cc2)cc1OC	-5.23%	
COCCN(C(=O)c1ccco1)c1nnc(-c2ccc(OC)cc2)s1	3.14%	
CC(C)C(O)C1CCN(Cc2nc(Cc3ccccc3Cl)no2)CC1 (configuration not stated)	45.3%	
C/C=C/C=C/C(=O)OCC(=O)Nc1ccc(Cl)cc1	-15.1%	
CCCN(CCC)S(=O)(=O)c1ccc(C(=O)N2CC3CCC(CC3)C2)cc1	-4.87%	
CCOc1cc(C(=O)N(Cc2ccccc2)c2ccc(C)cc2)ccc1OCC(=O)N1CCOCC1	6.38%	
O=C(NC(=O)c1ccc(Cl)c(Cl)c1)OC1CCS(=O)(=O)C1 (configuration not stated)	0.692%	
COc1cccc(-n2c(=O)c3c(C)c(C(=O)N(C)C)sc3n(CC(=O)NCCc3ccc(OC)c(OC)c3)c2=O)c1	4.48%	
COC(=O)c1ccc(NC(=O)CSc2nncc3ccc(OC)c(OC)c23)cc1	-13.1%	
CCN(C(=O)COC(=O)c1sccc1C)c1c(N)n(Cc2ccccc2)c(=O)[nH]c1=O	3.44%	
CN(C)/C=C(/C(=O)c1ccc(Cl)c(Cl)c1)c1nnnn1-c1ccccc1	25.1%	
COc1ccc(C(CNC(=O)c2ccc(OCc3cscn3)cc2)N2CCCC2)cc1 (configuration not stated)	-4.79%	
c1ccc(CSc2nnc(-c3ccco3)c(-c3ccco3)n2)cc1		31.6 µM (active)
COc1cc(Cl)c(C)cc1NC(=O)CSc1nnc(CN2CCCC2)o1	75.1%	
COc1ccc(CCNC(=O)C(=O)NCC2OCCN2S(=O)(=O)c2ccc(OC)c(C)c2)cc1 (configuration not stated)	9.2%	
COCCCNC(=O)c1c(F)c(F)c(F)c(F)c1F	2.58%	
COc1cc(C(=O)NNC(=O)CN2C(=O)NC3(CCCC3)C2=O)cc(OC)c1OC	23.7%	
Cc1ccc(CN2CC(C(=O)N3CCN(S(=O)(=O)c4ccccc4)CC3)CC2=O)cc1 (configuration not stated)	2.11%	
CCOC(=O)C1(Cc2ccccc2C)CCCN(S(C)(=O)=O)C1 (configuration not stated)	8.1%	
O=S1(=O)CCN(Cc2ccccc2Cl)CC1	-14%	
O=C(NC1CCCC1)C(NS(=O)(=O)c1ccc(Br)s1)c1ccccc1 (configuration not stated)	4.01%	

Compound	activity change, negative = inhibition	Potency
COc1ccc(OC)c(C2C3=C(N=c4s/c(=C\c5cccc(O)c5)c(=O)n42)c2ccccc2CC3)c1 (configuration not stated)	-12.8%	
C=C1C2C[C@H](O)C(C)(C)[C@@]2(O)[C@H](O)C[C@]23C[C@@](C)(O)[C@H](CC[C@H]12)[C@H]3O (some centres not stated)	6.34%	
COc1ccccc1/C=C/C=N/NC(=O)CN1CCN(Cc2ccccc2)CC1	2.67%	
NC(=O)CC(NC(=O)Cc1ccc(Br)cc1)c1ccc(NC2CC3CCC2C3)c([N+](=O)[O-])c1 (configuration not stated)	-18%	
O=C(CSc1nnc2ccc(-c3ccncc3)nn12)N1CCCCC1	18.5%	
CCn1cc(/C=C2/SC(=S)NC2=O)c(C)n1	-5.21%	
O=C(CN1C(=O)NC2(CCCCCCC2)C1=O)NCc1ccc(F)cc1	2.43%	
CC1(C(=O)NCc2ccco2)Cc2c(-c3ccc4c(c3)OCO4)ccnc2O1 (configuration not stated)	-5.41%	
Oc1ccc2ccccc2c1N=Nc1nccs1		28.2 µM (active)
O=C(Nc1cccc(S(=O)(=O)NC2=NCCC2)c1)C1CCCCC1	16.3%	
CCOc1ccc(NC(=O)CN(C)C(=O)c2cccc(S(=O)(=O)N3CCCC3)c2)cc1OCC	5.03%	
O=C1CCC/C=C\C[C@@H](CC(=O)N(CCO)Cc2ccccc2)C(=O)NCCO1	13.1%	
COc1ccc2occ(C(=O)c3ccc(N=C(C)N(C)C)cc3)c2c1	-7.37%	
COc1nc(N(C)C)nc(N2CC(=O)N(CCNS(=O)(=O)c3ccc(C)cc3)C2=N)n1	4.54%	
CC(C)C(=O)NCC(c1cccs1)S(=O)(=O)c1ccc(F)cc1 (configuration not stated)	20.5%	
CCc1c(C)[nH]c(=S)c(C#N)c1C	22.4%	
CN(C)/C=C(/C(=O)c1ccc(F)cc1)S(=O)(=O)c1ccc(F)cc1	-2.22%	
CCCCN1C(=O)CCC(C(=O)O)C1c1ccc(OC)cc1 (configuration not stated)	-2.98%	
O=C(COC(=O)CNS(=O)(=O)c1ccccc1)NC12CC3CC(CC(C3)C1)C2	-5.62%	
NC(=O)CCCC1=NS(=O)(=O)c2ccccc2N1	8.24%	
O=S(=O)(Nc1cc(S(=O)(=O)N2CCOCC2)ccc1N1CCCC1)c1cccs1	21.9%	
COC(=O)c1ccc2ccccc2c1OC1OC(CO)C(O)C(O)C1NC(C)=O (configuration not stated)	6.75%	
COc1ccc(C2CC(c3ccc(Cl)cc3Cl)Nc3nc(N)nn32)cc1OC (configuration not stated)	-7.14%	
Cc1csc(=O)n1CCC(=O)OCC(=O)Nc1ccc(N2CCOCC2)cc1	14.1%	
CN(c1ccccc1)S(=O)(=O)c1ccc2[nH]c(=O)[nH]c2c1	0.947%	
CN(C)c1ccc(Nc2c3c4c(cccc4n(C)c2=O)C(=O)c2ccccc2-3)cc1		4.47 µM (active)

Compound	activity change, negative = inhibition	Potency
CCOC(=O)C1(Cc2ccccc2C(F)(F)F)CCN(C(=O)c2cc(C)n(C)n2)CC1	-2.34%	
COc1ccc(CNC(=O)C[C@H]2C[C@H](C(=O)N3CCOCC3)[C@@]3(C)c4[nH]c5cc(CCC(=O)N(C)C)ccc5c4CCN3C2=O)cc1OC	11.3%	
Cc1cccc(C)c1NC(=O)CN1C(=O)C(C)Oc2ccccc21 (configuration not stated)	-12.1%	
CCOc1ccc(OCC)c(NC(=O)C2CCN(S(=O)(=O)c3c(C)noc3C)CC2)c1	-11.4%	
Cn1ccc(=Nc2ccc(NC(=O)c3ccc(N=c4ccn(C)c5ccc([N+](=O)[O-])cc45)cc3)cc2)cc1	-10.7%	
CCCCN(C(=O)c1ccc(OC(F)(F)F)cc1)c1c(N)n(CCC)c(=O)[nH]c1=O	5.06%	
CC(CC(=O)Nc1ccc(F)cc1F)S(=O)(=O)c1ccc2c(c1)NC(=O)CO2 (configuration not stated)	-11.5%	
COCCNC(=O)C1CCCN(Cc2ccccc2Cl)CC1 (configuration not stated)	-2.5%	
CCCN(CCC)CC(O)COc1ccccc1C(=O)Nc1ccccc1 (configuration not stated)	-11.6%	
CCC(=C/c1sc2ccc3ccccc3c2[n+]1C)/C=C1\Sc2ccc3ccccc3c2N1C		35.5 µM (active)
COc1ccc(C(C#N)=C2C=CC(=NO)c3ccccc32)cc1		12.6 µM (active)
O=C(O)c1ccc2c(=O)n3c(nc2c1)/C(=C/c1ccc(OC(F)F)cc1OC(F)F)CC3		20 µM (active)
Oc1cc(O)c2c(c1)OC(c1ccc(O)c(O)c1)C(O)C2 (configuration not stated)	-11.9%	
OC(c1ccc(Cl)cc1)C(CN1CCOCC1)c1ccccc1 (configuration not stated)	-4.17%	
COc1cc(Cl)c(C)cc1NC(=O)CSc1nnc(-c2ccco2)n1CC(C)C	-19.4%	
CC1=C(C(=O)OC(C)(C)C)C(c2ccc(Br)cc2)NC(=O)N1CCCC(=O)O (configuration not stated)	-7.79%	
Cc1ccc(-c2nnn(CC(=O)N(CCO)C(C(=O)NC(C)(C)C)c3ccncc3)n2)cc1 (configuration not stated)	-5.68%	
CCc1ccc(S(=O)(=O)Nc2cc3c(cc2N2CCCCC2)n(C)c(=O)c(=O)n3C)cc1	-3.11%	
Cc1cc(NC(=O)CSc2nnc(-c3ccc(Cl)s3)o2)no1		2.24 µM (active)
C=CCn1c(SCc2c(C(=O)OC)sc(N)c2C(=O)OC)nnc1-c1ccc(Cl)cc1	10.1%	
CC(=O)c1ccc(S(=O)(=O)NC2CC(=O)N(c3ccc4c(c3)OCCO4)C2)cc1 (configuration not stated)	5.8%	
O=C(c1ccc(Br)o1)N(c1ccccn1)C1CCCCC1	-23.6%	
CCN(CC)C(=O)CSc1nnc(-c2cnccn2)n1-c1ccc(C)cc1	-8.2%	
CSCc1cc(N2CCOCC2)nc(SCc2ccc(Cl)cc2Cl)n1	-1.83%	
